An excerpt weighted towards active compounds, which were near 21% of everything screened.
Pf growth 48h – P. falciparum growth inhibition at 48 hours (one generation); P. falciparum luciferase growth in erythrocytes, 48 h; Potency, µM (series often up to 28.7 µM), inactives show at the highest dose activity change, negative = inhibition, usual class: inhibitors; hit rate 5.9% among 310,000; AID 504832; further: potency means the concentration at half of the fitted maximal effect; on the % scale 0 is the no-effect control and ±100 the full control effect
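Cell-based growth assay: transgenic P. falciparum expressing firefly luciferase, cultured in red cells within RPMI 1640 containing 0.5% w/v Albumax, 24 mM bicarbonate and gentamycin. A drop in luciferase activity indicates inhibition.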
Shiga inhibitor – inhibitors of Shiga toxin in Vero cells; Vero cells, Shiga toxin protein synthesis inhibition reporter; inhibition, % at 38.7 µM; hit rate 9.2% among 290,000; AID 2315; in the data active means inhibition mostly above about 28%, no sharp cut-off; inactive means mostly below about 43%; further: 0% is about no effect
Pf growth 96h – P. falciparum growth inhibition at 96 hour, primary screen for plastid delayed-death inhibitors | P. falciparum luciferase reporter growth, 96 h | Potency, µM (top dose mostly 28.7 µM), inactives show at the top dose activity change, negative = inhibition, usual class: inhibitors | hit rate 6.9% among 320,000; further: potency means the concentration at half of the fitted maximal effect; on the % scale 0 is the no-effect control and ±100 the full control effect
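Parasite growth measured via integrated firefly luciferase reporter in P. falciparum. Infected erythrocytes at 2% hematocrit, 0.05% parasitemia final were treated 96 hours at 37 C under 5% CO2, and luminescence was read.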
AMA1-RON2 inh – disrupts binding of P. falciparum AMA1 to RON2; AlphaScreen AMA1-biotinylated RON2 peptide binding; Potency, µM (titrated, usually from 58.2 µM), inactives show at the top dose activity change, negative = inhibition, usual class: inhibitors; hit rate 0.2% among 360,000;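 further: potency means the concentration at half of the fitted maximal effect; 0% = vehicle wells and -100% = peptide control; nearly all actives have a fitted effect of over 45% in size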
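AMA1 (3D7) with his tag at 25 nM final met compounds first, then biotinylated RON2 peptide at 25 nM; detection used donor plus acceptor beads, 10 µg/mL apiece, read by AlphaScreen after 30 min at room temperature.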
HCV inh – inhibitors of hepatitis C virus infection. Huh7.5.1 HCVcc-Cre infection, luciferase reporter, 44 h. Potency, µM (top dose mostly 41.8 µM), for inactives: top-dose activity change, negative = inhibition, actives largely listed as inhibitors. AID 651820. hit rate 3.4% among 340,000; further: potency means the concentration at half of the fitted maximal effect; on the % scale 0 is the no-effect control and ±100 the full control effect
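Infectious HCV cell culture screen: compound-treated cells (1,000/well, pre-plated 4 h) are infected with HCVcc-Cre at roughly 0.5 moi and grown 44 h. Infection is quantified by luciferase signal after 15 min substrate incubation at room temperature.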
CHX counter – counter-screen for Shiga toxin inhibitors: cycloheximide protein synthesis inhibition. cell reporter, cycloheximide protein synthesis inhibition counterscreen. max response, %. hit rate 12% among 300,000; in the data active means max response mostly above about 13%, no sharp cut-off; inactive means mostly below about 14%; further: read at 38.3 µM for the half of the compounds with a filed dose; 0% is about no effect
An asterisk follows results filed as active; ? = inconclusive; · = no result given; ! = not active in a repeat; [ ] = dose if it differs, or a comment. Unless noted, the call rests on the fitted dose curve; in most records, active means well fitted curve in the direction sought with a large enough effect; inconclusive means small, poorly fitted or top-dose-only effect, or another doubt; inactive means no such curve, though single readings can be large; an effect the other way counts as inactive or inconclusive.

SMILES	Pf growth 48h	Shiga inhibitor	Pf growth 96h	AMA1-RON2 inh	HCV inh	CHX counter
COc1ccc(-c2cc(C)no2)cc1S(=O)(=O)N1CCN(c2cccc(C)c2)C(C)C1 (stereo not drawn)	?	-3.6	?	-3.7%	10µM*	-1.8
Cc1sc2nc3c(C(=O)N4CCCC4)cc(C(=O)c4ccccc4O)cn3c(=O)c2c1C	13.1µM*	16.8	?	9.6%	?	-0.4
Cc1c(C(=O)N2CCCCC2)oc2ccc(Br)cc12	74.6%	·	108.5%	0.0%	22.4µM*	·
CCNS(=O)(=O)c1ccc(CCC(=O)Nc2cc(Cl)ccc2Oc2ccccc2)cc1	?	-15.4	8.28µM*	0.0%	10µM*	-1.0
O=C(CNC1CCCCC1)Nc1cc(S(=O)(=O)N2CCOCC2)ccc1Cl	-14.3%	1.9	3.8%	13.9%	-18.5%	-2.2
CCOC(=O)NC1(NCC(C)C)Oc2ccccc2O1	·	-8.0	-16.6%	-7.9%	?	6.4
Cc1coc2c1C(=O)C(=O)c1c-2ccc2c1CCCC2(C)C	?	38.9*	?	?	?	23.7*
O=C(CNc1ccc(Br)cc1)Nc1ccc(S(=O)(=O)N2CCCC2)cc1	9.28µM*	·	11.7µM*	-2.7%[11.6 µM]	-21.9%	·
CCOC(=O)c1c(NC(=O)c2ccccc2Cl)sc2c1CCc1ccccc1-2	?	1.2	?	16.5%	7.94µM*	0.5
O=C(CN(C(=O)CSc1nnc(COc2ccccc2)o1)c1ccc(F)cc1)NC1CCCC1	8.7%	-8.1	6.8%	1.1%	?	0.2
Cc1ccc(S(=O)(=O)N2CCOCC2)cc1NC(=O)COC(=O)c1ccc(OCc2c(C)noc2C)cc1	13.1µM*	-2.6	?	-1.4%	0.0%	4.3
O=C(CCNS(=O)(=O)c1ccc2[nH]c(=O)oc2c1)NCc1ccccc1	7.1%	-8.3	11.7µM*	-9.0%	15.5%	-8.5
CCCCC(c1nnnn1CS(=O)(=O)c1ccc(C)cc1)N1CCN(c2ccccc2)CC1 (stereo not drawn)	13.1µM*	-14.4	·	-9.0%	-0.4%	-1.8
Cc1cccc(C)c1-c1ccc(CN2C(CC(C)C)C(=O)N(Cc3cn(CCO)nn3)CCS2(=O)=O)cc1 (stereo not drawn)	·	·	·	-5.3%	-4.5%	·
COc1cccc(OCC(=O)NNC(=O)C(=O)Nc2cccc(C)c2)c1	41.0%	59.9	55.4%	98.0%	14.7%	28.4*
O=C1CC(c2ccco2)=Nc2ccccc2N1	20.0%	4.3	-0.1%[5.75 µM]	-7.1%	7.8%	11.3*
Cc1ccc(C)c(C(=O)COC(=O)c2ccccc2N2C(=O)C3C4CCC(C4)C3C2=O)c1 (stereo not drawn)	?	39.3	0.8%	-7.2%	-15.4%	8.8
CC(=O)Nc1ccc(Sc2ncccc2C(=O)Nc2ccc(OC(F)(F)F)cc2)cn1	13.1µM*	-4.3	?	8.6%	?	-0.6
CCc1cc(Cl)c(OC)c(C(=O)NC[C@@H]2CCCN2CC)c1O	·	1.3	·	5.2%	5.01µM*	-1.9
COc1ccc(CCNC(=O)COC(=O)C2CC2)cc1OC	·	·	·	-19.6%	19.5%	·
CCc1c2c(nc3ccc(OC)cc13)-c1nc3ccccc3c(=O)n1C2	·	45.5	·	·	·	21.0
COc1ccccc1CC(=O)N1CCN(S(=O)(=O)c2cccs2)CC1	-15.6%	-14.5	14.7µM*	-11.6%	-13.0%	5.7
CC12C(=O)N(c3nccs3)C(=O)C1(C)C1CCC2O1 (stereo not drawn)	·	·	·	-2.7%	-29.4%	·
CC(C)C[C@@H](CN(C)N=O)N(C[C@H](Cc1ccccc1)N(CCc1ccccc1)N=O)N=O	?	-12.0	?	-16.0%	-18.8%	1.9
Cc1cccc2cc(/C=C/C(=O)c3ccco3)c(Cl)nc12	?	15.5	31.1%	-13.6%	3.7%	11.6*
SMILES	Pf growth 48h	Shiga inhibitor	Pf growth 96h	AMA1-RON2 inh	HCV inh	CHX counter
CCN(CC)S(=O)(=O)c1ccc(N2CCOCC2)c(NC(=O)Cc2ccccc2F)c1	?	-3.7	?	11.6%	6.0%	-1.5
Cc1c(Cl)cccc1NC(=O)CCN1C(=O)C2CC=CCC2C1=O (stereo not drawn)	12.6%	-9.4	5.22µM*	27.7%	·	-5.0
COc1ccc(C(C)=O)cc1CSc1ccc(S(=O)(=O)N2CCOCC2)cn1	?	·	?	-7.9%	?	·
CC(=O)C1(O)C(C)CC2C3CC(F)C4(O)CC(O)CCC4(C)C3CCC21C (stereo not drawn)	·	·	·	-3.7%	-1.9%	·
O=C(CCCNS(=O)(=O)c1ccc(F)cc1)Nc1ccc(F)cc1	0.0%	3.4	-4.9%	-11.8%	1.6%	7.7
O=C(N/N=C/c1ccc([N+](=O)[O-])o1)c1cn(-c2ccccc2)nc1-c1ccc(Cl)cc1	4.65µM*	-11.8	?	19.6%	?	-1.8
COC(=O)c1ccccc1NC(=O)c1cnn2cccnc12	7.4%	-14.3	17.7%	4.2%	-13.7%	-1.5
Cc1cccc(-c2noc(CCC(=O)NCc3ccco3)n2)c1	·	17.3	5.4%	-8.0%	-9.7%	6.8
CCn1c(=O)n(CC)c2cc(N3CCCC3)c(NC(=O)c3ccccc3OC)cc21	?	4.0	-2.0%	-21.1%	?	-1.7
Cc1cc(Cl)ccc1OC(C)C(=O)Nc1ccc(S(=O)(=O)N2CCOCC2)cc1 (stereo not drawn)	·	·	·	-0.9%	11.2µM*	·
Cc1ccc(CNC(=O)/C(C#N)=C/c2ccc(C)s2)cc1	37.1%	7.2	2.5%	7.3%	-3.7%	-1.6
CC(C)CC1NC(=O)N(CC(=O)N(C)C2CCCCC2)C1=O (stereo not drawn)	·	·	·	1.1%	11.6%	·
Cc1cccc2sc(NC(=O)C3CSC4(C)CCC(=O)N34)nc12 (stereo not drawn)	-14.7%	-4.6	-13.5%	-9.9%	?	1.5
NC(=O)NC(=O)C[n+]1cccc(/C=N/O)c1	0.0%	3.5	10.4µM*	14.2%	8.8%	-5.5
O=C(CN1C(=O)NC2(CCCCC2)C1=O)Nc1ccc2[nH]c(=O)[nH]c2c1	0.0%	·	20.5%	-0.4%	0.0%	·
COc1cccc(-c2nnc(SCC(=O)N3CC(C)CC(C)C3)o2)c1 (stereo not drawn)	·	-11.5	?	0.0%	-22.0%	-7.2
COC(=O)c1ccc2nc(-c3ccc(C)cc3)c(Cc3cccc(F)c3)n2c1	·	·	·	6.6%	·	·
COc1ccccc1NS(=O)(=O)c1cccc(C(=O)N/N=C(/C)c2ccc(-n3ccnc3)cc2)c1	·	·	·	38.6%	?	·
Cc1ccc(/C=C/C(=O)Nc2ccccc2C(N)=O)cc1	265.2%	63.5*	-19.8%	16.7%	-1.3%	45.9*
Cc1ccc(C)c(C(C)NC(=O)c2ccc(Br)o2)c1 (stereo not drawn)	-20.8%	24.9	?	-4.2%	-9.2%	-1.1
CCCNC(=O)COCc1cc(-c2ccc3c(c2)OCO3)on1	13.9%[0.00184 µM]	35.6*	-6.4%	11.2%	9.9%	28.5*
c1ccc(C2CCC3(CC2)Oc2ccccc2C2CC(c4cccnc4)=NN23)cc1 (stereo not drawn)	19.8%	40.4*	39.4%	·	1.2%	27.4*
COc1ccc(C(=O)Nc2cccc(/C=C(\CCC(=O)O)c3nc4ccccc4s3)c2)cc1	33.5%	59.3*	51.0%	-3.5%	-3.9%	17.0*
Cc1[nH]c2c(Br)cccc2c1[C@H]1[C@@H](CC#N)C1(C)C	?	62.8*	?	4.0%	?	41.9*
COc1ccc(NC(=O)CSc2nc(N)c(NC(=O)c3ccccc3F)c(=O)[nH]2)cc1	22.1%	14.9	66.6%	-2.5%	·	-2.6
CN(C)S(=O)(=O)c1ccc(NC(=O)c2cc(-c3cccs3)nc3ccccc23)cc1	?	-1.7	?	-12.2%	?	-5.6
